High-throughput results as filed in PubChem BioAssay.
In the library only some 16% were active in any assay of this set; here they are far more common.
DT40 TDP1 no CPT = qHTS for Inhibitors of human tyrosyl-DNA phosphodiesterase 1 (TDP1): qHTS in cells in absence of CPT | DT40 Tdp1-/- hTDP1 cells, no CPT, ATP luminescence, 48 h | Potency, µM (doses to about 46.2 µM), without a hit: at the top dose activity change, negative = growth inhibition, usual class: inhibitors | 420,000 tested, 15% active; further: potency means the concentration at half of the fitted maximal effect; on the % scale 0 is the no-effect control and ±100 the full control effect; nearly all actives have a fitted effect of over 55% in size
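Readout: luminescence from CellTiter-Glo after 30 min in the dark at RT. Cells: DT40 Tdp1-/- with stable hTDP1, 400/well. Exposure: compounds alone, ≥48 hr, 37 °C.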
miR-21 reporter = qHTS Assay for Modulators of miRNAs and/orActivators of miR-21; HeLa miR-21 FLuc reporter, luciferase, 48 h; Potency, µM (series often up to 38.3 µM), inactives show at the highest dose activity change, positive = activation, actives largely listed as activators; 340,000 tested, under 10 active; AID 2288, 2010;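 further: % of control where 0% means no effect; miR-21 action dims this reporter so a rising signal means less miR-21 action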
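HeLa cells stably expressing CMV-driven firefly luciferase with a downstream miR-21 binding sequence, endogenously expressing miR-21, were treated with titrations (up to about 40uM final) for 48 hours at 37 degree Celsius. Luciferase luminescence was read after lysis.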
DT40 TDP1 CPT = qHTS for Inhibitors of human tyrosyl-DNA phosphodiesterase 1 (TDP1): qHTS in cells in presence of CPT. chicken DT40 Tdp1-/-;hTDP1 cells + 20 nM CPT, ATP luminescence, 48 h. Potency, µM (series often up to 46.2 µM), without a hit: top-dose activity change, negative = growth inhibition, hits mostly inhibitors. 420,000 tested, 12% active. AID 686979, 2013; further: potency means the concentration at half of the fitted maximal effect; on the % scale 0 is the no-effect control and ±100 the full control effect; nearly all actives have a fitted effect of over 55% in size
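Chicken DT40 Tdp1-/- cells complemented with human TDP1, 400 cells/well, exposed to compounds plus 20 nM camptothecin for at least 48 h at 37 C; viability read as ATP content by CellTiter-Glo luminescence.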
uPA surface inh = qHTS for Inhibitors of Cell Surface uPA Generation; cell surface uPA generation assay, qHTS; Potency, µM (titrated, usually from 38.3 µM), inactives show at the top dose activity change, negative = inhibition, actives largely listed as inhibitors; 330,000 tested, 0.31% active; active means well fitted inhibition curve with a large enough effect; inconclusive means small, poorly fitted or top-dose-only effect; inactive means no such curve, though single readings can be large or run the other way; tested in mouse RAW 264.7 cells; further: potency means the concentration at half of the fitted maximal effect; on the % scale 0 is the no-effect control and ±100 the full control effect; nearly all actives have a fitted effect of over 55% in size
TDP1 block = qHTS Assay for Inhibitors of Tyrosyl-DNA Phosphodiesterase (TDP1); Tyrosyl-DNA phosphodiesterase 1 (Homo sapiens), Q9NUW8; recombinant TDP1, AlphaScreen DNA substrate cleavage; Potency, µM (highest dose often 130 µM), for inactives: at the highest dose activity change, negative = inhibition, actives largely listed as inhibitors; 350,000 tested, 0.28% active; AID 485290, 2010; further: potency means the concentration at half of the fitted maximal effect; on the % scale 0 is the no-effect control and ±100 the full control effect; nearly all actives have a fitted effect of over 40% in size
Target sequence (Q9NUW8 whole entry, looked up): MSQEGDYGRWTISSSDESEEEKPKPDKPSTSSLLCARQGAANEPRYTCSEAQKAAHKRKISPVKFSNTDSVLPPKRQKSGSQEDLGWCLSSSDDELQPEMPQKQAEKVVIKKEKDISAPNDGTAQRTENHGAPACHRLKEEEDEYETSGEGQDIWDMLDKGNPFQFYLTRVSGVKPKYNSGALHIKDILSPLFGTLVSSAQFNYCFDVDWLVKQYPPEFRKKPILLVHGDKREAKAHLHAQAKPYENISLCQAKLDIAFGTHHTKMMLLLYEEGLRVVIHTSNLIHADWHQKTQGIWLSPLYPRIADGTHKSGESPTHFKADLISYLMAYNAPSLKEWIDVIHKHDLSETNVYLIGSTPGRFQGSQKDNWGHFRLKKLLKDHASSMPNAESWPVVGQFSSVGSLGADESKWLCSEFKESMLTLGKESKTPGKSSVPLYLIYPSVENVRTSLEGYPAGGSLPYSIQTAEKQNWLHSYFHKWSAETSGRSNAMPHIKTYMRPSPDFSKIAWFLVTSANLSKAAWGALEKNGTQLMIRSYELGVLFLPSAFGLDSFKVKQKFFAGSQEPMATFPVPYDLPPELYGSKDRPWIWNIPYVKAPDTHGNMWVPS
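Enzyme-compound mixtures sat 15 min at room temperature, followed by a 5 min reaction with 15 nM final substrate and 10 min with AlphaScreen beads. Recombinant human Tdp1 was used at 1 nM final.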
Active calls of the source: *; ? = inconclusive; . = not tested or not shown; [ ] = dose if it differs, or a comment. Unless noted, the call rests on the fitted dose curve; in most records, active means well fitted curve in the direction sought with a large enough effect; inconclusive means small, poorly fitted or top-dose-only effect, or another doubt; inactive means no such curve, though single readings can be large; an effect the other way counts as inactive or inconclusive.

SMILES | DT40 TDP1 no CPT | miR-21 reporter | DT40 TDP1 CPT | uPA surface inh | TDP1 block
COc1ccc(-c2ccc(CN3C(CC(C)C)C(=O)N(Cc4cn(Cc5ccco5)nn4)CCS3(=O)=O)cc2)cc1 (centres undefined) | 7.31µM* | . | 7.31µM* | . | .
COc1ccc(N=C(c2ccccc2)c2c(C)[nH]n(-c3ccccc3)c2=O)c(OC)c1 | 18.4µM* | 15.5% | ? | 1.4% | 5.6%
CCN1C(C(=O)c2ccccc2)=C(OC(=O)c2ccc(Cl)cc2)c2ccccc2S1(=O)=O | 23.1µM* | ? | ? | . | 7.4%
Cc1ccc2c(c1)C(C)CC(C)(C)N2C(=O)CN1CCN(C)CC1 (centres undefined) | ? | -1.2% | ? | -21.7% | -6.8%
Cc1ccc(-c2nc(CNC(=O)c3ccco3)cs2)cc1 | ? | -23.8% | ? | -5.4% | 4.4%
Nc1ncnc2c1ncn2C1CCCO1 (centres undefined) | -6.9% | . | 2.9% | -3.7% | 9.5%
O=[N+]([O-])c1ccc(S(=O)(=O)Nc2ccc3c(c2)OCCO3)cc1 | 16.4µM* | -3.2% | ? | 0.0% | .
Cc1ccc2[nH]cc(S(=O)(=O)c3ccc(F)cc3)c(=O)c2c1 | 9.2µM* | 11.8% | ? | 8.0% | .
C[N+]12CCCCC1[C@@H](CO)CCC2 (some centres undefined) | 13.3% | 1.3% | -13.3% | 6.4% | .
O=C(NC(=S)Nc1ncccn1)c1ccc(F)cc1 | -2.6% | -46.6% | 7.7% | -1.1% | .
O=C1CC(c2ccccc2)CC(O)=C1C=Nc1ccc(Cl)cc1 (centres undefined) | -10.9% | -11.3% | -7.9% | -19.9% | 2.3%
COc1ccc(-c2cc(OC(=O)c3ccc(F)cc3)c3c(C)oc(C)c3c(=O)c2)cc1 | . | -8.6% | . | . | 7.6%
O=C(Cc1cccs1)Nc1nc2ccccc2s1 | 14.6µM* | -34.0% | ? | 2.3% | 3.9%
CCc1ccc(NC(=O)CC2C(=O)N(c3cccc(OC)c3)C(=O)N2Cc2ccc(F)cc2)cc1 (centres undefined) | 18.4µM* | 26.9% | 23.1µM* | . | 2.8%
COc1ccc(CNC(=O)c2ccc3c(c2)N(Cc2ccccc2)C(=O)c2ccccc2S3=O)cc1 (centres undefined) | -1.9% | -4.0% | -0.3% | . | 6.9%
Cc1ccc(-c2nnc(SCC(=O)N3CC(C)CC(C)C3)o2)cc1C (centres undefined) | 20.6µM* | -4.3% | 25.9µM* | 0.1% | -7.8%
COc1ccc(OC)c(NC(=O)CN(c2ccc(C(C)C)cc2)S(=O)(=O)c2c(C)noc2C)c1 | ? | 8.9% | ? | -23.6% | 2.5%
c1csc(CCNc2ncnc3sc4c(c23)CCC4)c1 | 8.2µM* | 18.4% | 3.66µM* | ? | 2.9%
COc1ccc(NC(=O)CN(C)C(=O)c2cccc(S(=O)(=O)N3CCN(c4ccc(F)cc4)CC3)c2)cc1 | ? | . | 13µM* | ? | .
CCOC(=O)c1ccc(N2CCN(c3cc(C)ccc3C)CC2)c(N)c1 | 16.4µM* | -7.2% | 14.6µM* | 6.5% | .
COC(=O)c1ccc(CNC(=O)COC(=O)c2cc(Cl)nc(Cl)c2)cc1 | -14.1% | 7.0% | -29.8% | 1.8% | -2.4%
CCCCCCCCCCCCCCCC[n+]1ccc(C)cc1 | 0.501µM* | . | 0.891µM* | . | .
CCN(Cc1ccccc1)Cc1c(O)ccc2c(=O)c(-c3ccccc3OC)c(C(F)(F)F)oc12 | 25.9µM* | 9.9% | ? | . | .
CN(C)c1ccc(C(C(=O)NC(C)(C)C)N(C(=O)c2csnn2)C2CC2)cc1 (centres undefined) | -11.1% | -22.2% | -18.7% | 2.1% | -2.4%
COc1ccc(-c2[nH]ncc2CN2CCC(c3ccncc3)CC2)cc1F | -2.7% | -3.0% | 2.5% | -1.3% | .
c1ccc(-c2ccc(-c3cnc4n3CCCCC4)cc2)cc1 | 18.4µM* | -15.3% | ? | 2.6% | 12.1%
CCOc1cc(/C=N/NC(=O)CNc2cccc(C)c2)ccc1OC(=O)c1ccccc1 | 18.4µM* | 0.1% | ? | -1.2% | 5.4%
COc1cc(CNc2ncnc3c2ncn3[C@H]2CN(Cc3ccc(-c4ccccc4)cc3)C[C@@H](CO)O2)cc(OC)c1OC | 11.6µM* | . | 8.2µM* | . | .
